From PubChem BioAssay AID589 (National Center for Advancing Translational Sciences (NCATS), 2007)
Among all 59,000 compounds or so, about 6,200 (11%) were called active. Roughly 9% stayed inconclusive and do not appear here. Rule as the data show it: active = max dye-equivalent concentration above about 10 nM; inconclusive = mostly about 1.1 nM to 9.6 nM; inactive = weaker than that. The entries come from a sample that favours actives as a whole.

Test: qHTS Assay for Spectroscopic Profiling in 4-MU Spectral Region
Settings: compound autofluorescence, 340/450 nm, 4-MU equivalents; hits give high values
In short: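 Intrinsic fluorescence at 340/450 nm (ex/em) was read after 15 min at room temperature in pH 8.0, 100 mM Tris. Each compound concentration expressed as 4-MU-equivalent concentration from a six-point 4-MU standard series on each plate.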

Row | SMILES | max dye-equivalent concentration
1 | COc1ccc(NC(=O)N2CC3(CCN(C(C)=O)CC3)C2)cc1 | inactive
2 | COC(=O)CNS(=O)(=O)c1ccc(Cc2ccc(S(=O)(=O)NCC(=O)OC)cc2)cc1 | inactive
3 | CCc1nnc(NC(=O)c2ccc(S(=O)(=O)NC3CCCCC3)cc2)s1 | inactive
4 | COC(=O)[C@H](C)NC(=O)Nc1ccc(OC(F)(F)F)cc1 | inactive
5 | CCCCOc1ccc(-c2ncc(C(=O)OCC)c(N)n2)cc1 | inactive
6 | O=C(c1cc(-c2cccs2)on1)N1CCCCC1 | inactive
7 | O=C(O)CSCc1nc2ccccc2s1 | inactive
8 | Cc1ccccc1-c1nnn(CC(=O)c2ccc(S(=O)(=O)N3CCCC3)cc2)n1 | inactive
9 | CCOC(=O)N1CCN(C(=O)CSc2nnc(-c3c[nH]c4ccccc34)n2CCOC)CC1 | inactive
10 | O=C(c1cccnc1NCc1ccccc1)N1CCOCC1 | inactive
11 | COc1ccc2oc(=O)c(C(=O)N3CCCc4ccccc43)cc2c1 | inactive
12 | CCOc1cccc(-n2nnnc2-c2ccc(OC)cc2)c1 | inactive
13 | Oc1ccc(Cn2cc[nH]c2=S)cc1 | inactive
14 | Cc1ccc(NC(=O)CCNS(=O)(=O)c2ccc3c(c2)oc(=O)n3C)cc1C | inactive
15 | CCn1c(SCC(=O)NCc2ccco2)nnc1-c1ccc(N)cc1 | inactive
16 | O=c1cc(-c2ccccc2)[nH]c2nc(Cl)ccc12 | 76 nM (active)
17 | CC(C)Cn1c(N)c(C(=O)NCc2cccs2)c2nc3ccccc3nc21 | 280 nM (active)
18 | OCc1nc(CO)n(Cc2ccccc2)n1 | inactive
19 | CC(NCCO)C(=O)C12CC3CC(CC(C3)C1)C2 (stereo unspecified) | 36 nM (active)
20 | CS(=O)(=O)N1CCC[C@@]2(CCN(c3ccncc3)C2)C1 | inactive
21 | COc1ccccc1CNc1ncnc2ccc(-c3ccc4c(c3)OCO4)cc12 | inactive
22 | CCC(=O)NC(=Nc1nc2ccccc2s1)NC(=O)CC | 150 nM (active)

Row | SMILES | max dye-equivalent concentration
23 | CS(=O)(=O)N1CCC2(CC1)CN(Cc1ccccc1)C2 | inactive
24 | COCCCN1C(=O)c2ccc(C(=O)Nc3ccc(OC)cc3OC)cc2C1=O | inactive
25 | CCOCCCN1C(=O)CN(C2CCCCC2)C(=O)C1c1ccc(OCC)c(OC)c1 (stereo unspecified) | inactive
26 | COc1ccc(OC)c(NC(=O)CSc2nc(N)c(-c3ccccc3)c(=O)[nH]2)c1 | inactive
27 | Cc1cc(C)nc(SCc2nnc(SCC(=O)OC3CCCCC3)o2)n1 | inactive
28 | Cc1ccc(C(=O)Nc2nnc(-c3cccs3)s2)cc1C | 73 nM (active)
29 | CCn1c(COc2cccc(OC)c2)nnc1SCC(=O)N1CCOCC1 | inactive
30 | O=C(Nc1cccc(F)c1)N1CC2(CCN(C(=O)c3csnn3)CC2)C1 | inactive
31 | O=C(Oc1ccc2c(c1)CN(Cc1ccccc1)CO2)c1ccccc1 | inactive
32 | O=c1cnc2cnc(Nc3ccccc3)nc2n1Cc1ccc(F)cc1 | inactive
33 | COc1cccc(Cn2c(=O)cnc3cncnc32)c1 | inactive
34 | O=C1NC(=O)[C@@](Cc2ccccc2)(c2cccnc2)N1 | inactive
35 | CC1(c2ccccc2Cl)NC(=O)N(CC(=O)NC(=O)NCc2ccco2)C1=O (stereo unspecified) | inactive
36 | COc1ccc2[nH]c(=O)c(CN(CC3CCCO3)C(=O)Nc3ccccc3)cc2c1 (stereo unspecified) | 110 nM (active)
37 | COc1ccc(S(=O)(=O)N2CCN(C(=O)c3cccs3)CC2)cc1OC | 3300 nM (active)
38 | CCOC(=O)N1CCN(C(=O)C2CCN(S(C)(=O)=O)CC2)CC1 | inactive
39 | Cc1ccc2c(c1)c1ncn(CCC3=CCCCC3)c(=O)c1n2C | 38 nM (active)
40 | CC(=O)Nc1ccc(N2CCOCC2)c(C(=O)Nc2cccc(C)c2)c1 | inactive
41 | CCOC(=O)N1CCC(NC(=O)CN2C(=O)COc3ccc(C(C)(C)C)cc32)CC1 | inactive
42 | Cc1ccc(S(=O)(=O)C(C#N)c2nc3ccccc3nc2N2CCCC2)cc1C (stereo unspecified) | 150 nM (active)
43 | c1ccc(CNc2ncncc2-c2cccnc2)cc1 | inactive
44 | O=C1c2ccccc2C(O)N1Cc1ccccc1 (stereo unspecified) | 25 nM (active)

Row | SMILES | max dye-equivalent concentration
45 | CCn1c(=N)c(C(=O)NCCCOC)cc2c(=O)n3cccc(C)c3nc21 | 12000 nM (active)
46 | O=C(Nc1ccc2c(c1)OCCO2)c1ccncc1 | inactive
47 | COCCOC(=O)C1=C(C)Nc2nc(C)nn2C1c1ccccc1 (stereo unspecified) | inactive
48 | COC(=O)c1ccc2c(c1)S(=O)(=O)NC(=NCCCN1CCOCC1)S2 | inactive
49 | Cc1ccccc1N1CCN(S(=O)(=O)C[C@@]23CC[C@H](C[C@H]2NC(=O)[C@@H](N)CCS(C)(=O)=O)C3(C)C)CC1 | inactive
50 | CCCCn1c(SCc2ncc(-c3ccccc3)o2)nc2cc(S(N)(=O)=O)ccc21 | inactive
51 | Cc1ccc(C(=O)O)cc1S(=O)(=O)NCC1CCCO1 (stereo unspecified) | inactive
52 | S=c1[nH]nc(SCc2ccccc2Cl)c2[nH]cnc12 | inactive
53 | CC1(CCC(=O)OC2CCCCC2)OCCO1 | inactive
54 | CCOC(=O)c1cc2n(c1N)-c1ccccc1C2=O | inactive
55 | CCOC(=O)C1CCN(C(=O)C2CCN(S(=O)(=O)N3CCCC3)CC2)CC1 | inactive
56 | O=c1oc2cc(O)ccc2cc1-c1ccc(F)cc1 | 95 nM (active)
57 | O=C(O)C1CCN(c2ncnc3ccc(-c4ccccc4C(F)(F)F)cc23)CC1 | inactive
58 | Clc1ccc(C(c2ccc(Cl)cc2)n2cc[n+](C[C@@H](OCc3ccc(Cl)cc3Cl)c3ccc(Cl)cc3Cl)c2)cc1 | inactive
59 | CCC(C(=O)N1CCOCC1)n1c(C(=O)OC)cc2occc21 (stereo unspecified) | inactive
60 | O=C(NCc1cn2ccsc2n1)Nc1cccc(Cl)c1 | inactive
61 | CN(CCc1ccccn1)S(=O)(=O)c1ccc2c3c(cccc13)C(=O)N2 | 790 nM (active)
62 | COc1ccc(-n2nnnc2SCC(=O)c2ccc(OC)c(OC)c2)cc1 | inactive
63 | O=C(NCc1ccco1)c1cc2sccc2n1Cc1ccc(F)cc1 | inactive
64 | COc1ccccc1-c1cc(NCc2cccs2)ncn1 | inactive
65 | Cc1cc(C)c(C#N)c(SCc2ccccc2C(=O)O)n1 | 13 nM (active)
66 | Cn1c(=O)c2c(nc(NCCc3ccccc3)n2Cc2ccccc2)n(C)c1=O | inactive
